Laboratory results from ChEMBL document CHEMBL1961873, “Compounds: GSK PKIS; Assays: Nanosyn kinase panel” (2012).
Several values for one entry are separate records, joined by “and”; a condition that tells them apart may be missing. Identical values can stand only once.

Experiments:
[1] = biological target: Protein kinase C gamma type (Homo sapiens) (UniProt P05129); conditions: at 1 µM;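 further: each value is an averaged percent inhibition of the enzyme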
[2] = biological target: T1, Protein kinase C iota type (Homo sapiens) (UniProt P41743); conditions: at 0.1 µM
T1 sequence (whole entry): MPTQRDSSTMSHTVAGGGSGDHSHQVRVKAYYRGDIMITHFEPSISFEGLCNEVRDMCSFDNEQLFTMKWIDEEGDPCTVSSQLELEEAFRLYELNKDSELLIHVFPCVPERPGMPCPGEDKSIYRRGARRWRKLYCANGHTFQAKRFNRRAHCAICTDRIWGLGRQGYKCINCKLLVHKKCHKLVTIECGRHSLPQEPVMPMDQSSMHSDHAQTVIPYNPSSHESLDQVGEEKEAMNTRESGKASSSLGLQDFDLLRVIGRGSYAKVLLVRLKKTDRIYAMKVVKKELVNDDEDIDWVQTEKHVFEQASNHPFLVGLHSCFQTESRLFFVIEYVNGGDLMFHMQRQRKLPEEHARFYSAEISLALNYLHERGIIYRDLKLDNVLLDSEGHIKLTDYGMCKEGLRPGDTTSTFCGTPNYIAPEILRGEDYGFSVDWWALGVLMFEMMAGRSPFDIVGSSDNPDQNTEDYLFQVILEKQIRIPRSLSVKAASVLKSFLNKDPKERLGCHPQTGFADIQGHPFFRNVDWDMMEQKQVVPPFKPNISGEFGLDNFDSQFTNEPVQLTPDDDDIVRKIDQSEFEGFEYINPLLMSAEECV

[3] = biological target: T1, Protein kinase C iota type (Homo sapiens); conditions: at 1 µM
[4] = biological target: Protein kinase C theta type (Homo sapiens) (UniProt Q04759); conditions: at 0.1 µM
[5] = biological target: Protein kinase C theta type (Homo sapiens) (UniProt Q04759); conditions: at 1 µM
[6] = biological target: Protein kinase C beta type (Homo sapiens) (UniProt P05771); conditions: at 0.1 µM
[7] = biological target: Protein kinase C beta type (Homo sapiens) (UniProt P05771); conditions: at 1 µM
[8] = biological target: T2, Serine/threonine-protein kinase D1 (Homo sapiens) (UniProt Q15139); conditions: at 0.1 µM
T2 sequence (whole entry): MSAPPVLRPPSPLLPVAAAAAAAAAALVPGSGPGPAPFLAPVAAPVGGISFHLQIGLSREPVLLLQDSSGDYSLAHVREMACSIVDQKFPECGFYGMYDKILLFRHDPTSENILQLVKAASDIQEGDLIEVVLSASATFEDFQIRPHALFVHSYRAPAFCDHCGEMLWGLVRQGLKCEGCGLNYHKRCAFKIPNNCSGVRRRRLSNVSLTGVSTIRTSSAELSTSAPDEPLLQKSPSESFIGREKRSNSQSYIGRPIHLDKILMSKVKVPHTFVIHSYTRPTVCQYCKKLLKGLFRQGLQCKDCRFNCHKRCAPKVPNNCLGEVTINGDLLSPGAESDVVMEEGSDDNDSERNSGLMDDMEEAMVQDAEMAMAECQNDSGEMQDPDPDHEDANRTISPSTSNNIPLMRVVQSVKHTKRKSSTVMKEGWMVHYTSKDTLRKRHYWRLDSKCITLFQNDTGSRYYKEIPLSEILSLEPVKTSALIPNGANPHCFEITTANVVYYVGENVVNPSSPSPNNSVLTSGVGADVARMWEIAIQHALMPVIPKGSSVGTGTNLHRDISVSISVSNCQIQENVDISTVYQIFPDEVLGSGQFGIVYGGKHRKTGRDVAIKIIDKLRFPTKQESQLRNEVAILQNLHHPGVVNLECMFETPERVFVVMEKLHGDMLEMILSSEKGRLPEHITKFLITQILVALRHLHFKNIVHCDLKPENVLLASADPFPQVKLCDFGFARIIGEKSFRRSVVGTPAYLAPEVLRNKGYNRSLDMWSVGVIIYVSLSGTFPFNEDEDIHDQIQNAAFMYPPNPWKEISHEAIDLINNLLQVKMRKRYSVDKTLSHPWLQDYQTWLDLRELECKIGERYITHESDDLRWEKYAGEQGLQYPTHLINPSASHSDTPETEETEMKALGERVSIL

[9] = biological target: T2, Serine/threonine-protein kinase D1 (Homo sapiens); conditions: at 1 µM
[10] = biological target: T3, Serine/threonine-protein kinase D2 (Homo sapiens) (UniProt Q9BZL6); conditions: at 0.1 µM
T3 sequence (whole entry): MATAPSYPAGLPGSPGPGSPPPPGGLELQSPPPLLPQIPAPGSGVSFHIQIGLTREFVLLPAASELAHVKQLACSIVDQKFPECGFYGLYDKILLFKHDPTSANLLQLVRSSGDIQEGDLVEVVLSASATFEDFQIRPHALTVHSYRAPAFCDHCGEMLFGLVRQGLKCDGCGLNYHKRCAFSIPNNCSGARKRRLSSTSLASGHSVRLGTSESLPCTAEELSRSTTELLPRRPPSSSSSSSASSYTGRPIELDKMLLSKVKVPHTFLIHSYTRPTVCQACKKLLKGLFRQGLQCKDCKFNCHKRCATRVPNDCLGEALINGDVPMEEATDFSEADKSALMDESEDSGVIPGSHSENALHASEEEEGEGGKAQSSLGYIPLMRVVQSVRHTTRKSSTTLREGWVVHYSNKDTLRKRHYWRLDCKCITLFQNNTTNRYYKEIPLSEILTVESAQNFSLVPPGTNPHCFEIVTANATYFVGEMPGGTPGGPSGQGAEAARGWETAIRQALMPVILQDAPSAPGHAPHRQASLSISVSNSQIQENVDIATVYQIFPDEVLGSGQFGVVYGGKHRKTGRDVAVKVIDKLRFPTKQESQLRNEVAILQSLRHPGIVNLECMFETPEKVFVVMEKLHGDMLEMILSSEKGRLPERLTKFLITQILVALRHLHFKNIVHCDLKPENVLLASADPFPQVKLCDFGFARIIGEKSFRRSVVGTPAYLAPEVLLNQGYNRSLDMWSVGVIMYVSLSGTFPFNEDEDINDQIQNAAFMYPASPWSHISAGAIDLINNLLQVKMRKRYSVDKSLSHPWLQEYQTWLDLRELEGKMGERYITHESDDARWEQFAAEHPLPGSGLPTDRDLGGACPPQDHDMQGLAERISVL

[11] = biological target: T3, Serine/threonine-protein kinase D2 (Homo sapiens); conditions: at 1 µM
[12] = biological target: T4, Serine/threonine-protein kinase D3 (Homo sapiens) (UniProt O94806); conditions: at 0.1 µM
T4 sequence (whole entry): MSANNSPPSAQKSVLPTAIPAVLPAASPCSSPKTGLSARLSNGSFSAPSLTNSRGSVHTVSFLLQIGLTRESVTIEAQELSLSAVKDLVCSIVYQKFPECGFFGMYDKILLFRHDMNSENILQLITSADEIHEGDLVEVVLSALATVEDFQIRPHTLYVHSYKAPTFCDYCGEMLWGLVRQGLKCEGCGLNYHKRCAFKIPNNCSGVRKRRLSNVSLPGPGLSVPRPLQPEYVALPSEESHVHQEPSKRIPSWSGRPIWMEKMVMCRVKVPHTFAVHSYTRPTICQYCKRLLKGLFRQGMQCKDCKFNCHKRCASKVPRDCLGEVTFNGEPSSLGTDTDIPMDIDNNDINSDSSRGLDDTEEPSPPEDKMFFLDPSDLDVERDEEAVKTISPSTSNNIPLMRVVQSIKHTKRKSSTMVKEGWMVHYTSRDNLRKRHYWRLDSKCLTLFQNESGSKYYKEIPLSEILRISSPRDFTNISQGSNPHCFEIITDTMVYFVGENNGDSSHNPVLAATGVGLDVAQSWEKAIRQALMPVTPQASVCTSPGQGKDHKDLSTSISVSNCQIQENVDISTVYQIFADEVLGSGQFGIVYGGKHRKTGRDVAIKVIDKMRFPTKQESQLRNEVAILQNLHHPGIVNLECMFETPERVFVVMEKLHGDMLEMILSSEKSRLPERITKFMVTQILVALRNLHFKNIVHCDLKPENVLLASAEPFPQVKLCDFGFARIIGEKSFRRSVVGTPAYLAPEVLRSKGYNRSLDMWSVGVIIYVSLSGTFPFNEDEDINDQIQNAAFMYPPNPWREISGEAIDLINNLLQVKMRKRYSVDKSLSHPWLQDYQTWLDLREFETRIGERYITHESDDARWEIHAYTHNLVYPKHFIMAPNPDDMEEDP

[13] = biological target: T4, Serine/threonine-protein kinase D3 (Homo sapiens); conditions: at 1 µM
[14] = biological target: T5, cGMP-dependent protein kinase 1 (Homo sapiens) (UniProt Q13976); conditions: at 0.1 µM
T5 sequence (whole entry): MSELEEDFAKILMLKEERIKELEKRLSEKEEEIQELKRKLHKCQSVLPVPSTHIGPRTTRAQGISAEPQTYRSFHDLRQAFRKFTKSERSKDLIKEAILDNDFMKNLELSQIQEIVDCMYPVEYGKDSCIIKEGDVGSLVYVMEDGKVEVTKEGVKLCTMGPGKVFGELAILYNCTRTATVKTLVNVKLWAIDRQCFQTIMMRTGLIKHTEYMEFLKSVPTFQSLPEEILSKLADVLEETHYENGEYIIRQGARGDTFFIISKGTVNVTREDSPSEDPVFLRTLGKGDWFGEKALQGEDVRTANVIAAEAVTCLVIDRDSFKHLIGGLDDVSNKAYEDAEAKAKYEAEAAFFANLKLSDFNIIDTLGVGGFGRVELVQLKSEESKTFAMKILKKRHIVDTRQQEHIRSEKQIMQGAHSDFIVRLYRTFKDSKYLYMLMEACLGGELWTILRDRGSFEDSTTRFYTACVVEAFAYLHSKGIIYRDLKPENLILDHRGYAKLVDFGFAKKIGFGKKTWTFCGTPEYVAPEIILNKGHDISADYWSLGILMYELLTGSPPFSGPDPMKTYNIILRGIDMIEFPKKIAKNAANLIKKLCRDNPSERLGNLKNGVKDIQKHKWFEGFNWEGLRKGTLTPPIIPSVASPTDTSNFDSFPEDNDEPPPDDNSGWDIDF

[15] = biological target: T5, cGMP-dependent protein kinase 1 (Homo sapiens); conditions: at 1 µM
[16] = biological target: T6, cGMP-dependent protein kinase 2 (Homo sapiens) (UniProt Q13237); conditions: at 0.1 µM
T6 sequence (whole entry): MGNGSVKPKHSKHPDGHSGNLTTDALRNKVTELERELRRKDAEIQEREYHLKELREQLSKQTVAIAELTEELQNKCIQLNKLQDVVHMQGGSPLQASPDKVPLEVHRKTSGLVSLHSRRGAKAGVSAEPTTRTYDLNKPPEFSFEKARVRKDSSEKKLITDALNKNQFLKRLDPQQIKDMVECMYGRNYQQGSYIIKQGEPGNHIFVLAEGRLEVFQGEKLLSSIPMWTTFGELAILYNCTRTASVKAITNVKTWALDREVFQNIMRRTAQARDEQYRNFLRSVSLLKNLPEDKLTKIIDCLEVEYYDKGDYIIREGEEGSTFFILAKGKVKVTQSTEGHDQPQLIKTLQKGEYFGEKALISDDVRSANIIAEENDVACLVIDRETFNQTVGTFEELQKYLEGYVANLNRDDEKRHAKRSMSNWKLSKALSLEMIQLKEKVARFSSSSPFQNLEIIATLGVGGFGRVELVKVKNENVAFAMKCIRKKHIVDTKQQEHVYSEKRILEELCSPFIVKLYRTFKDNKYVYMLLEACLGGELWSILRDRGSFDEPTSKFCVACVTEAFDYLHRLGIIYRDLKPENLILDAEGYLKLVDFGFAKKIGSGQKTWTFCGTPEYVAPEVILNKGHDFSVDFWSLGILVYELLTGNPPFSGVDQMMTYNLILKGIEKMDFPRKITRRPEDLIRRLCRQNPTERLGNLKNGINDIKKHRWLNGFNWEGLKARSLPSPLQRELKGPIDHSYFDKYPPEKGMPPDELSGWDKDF

[17] = biological target: T6, cGMP-dependent protein kinase 2 (Homo sapiens); conditions: at 1 µM
[18] = biological target: T7, cAMP-dependent protein kinase catalytic subunit PRKX (Homo sapiens) (UniProt P51817); conditions: at 0.1 µM
T7 sequence (whole entry): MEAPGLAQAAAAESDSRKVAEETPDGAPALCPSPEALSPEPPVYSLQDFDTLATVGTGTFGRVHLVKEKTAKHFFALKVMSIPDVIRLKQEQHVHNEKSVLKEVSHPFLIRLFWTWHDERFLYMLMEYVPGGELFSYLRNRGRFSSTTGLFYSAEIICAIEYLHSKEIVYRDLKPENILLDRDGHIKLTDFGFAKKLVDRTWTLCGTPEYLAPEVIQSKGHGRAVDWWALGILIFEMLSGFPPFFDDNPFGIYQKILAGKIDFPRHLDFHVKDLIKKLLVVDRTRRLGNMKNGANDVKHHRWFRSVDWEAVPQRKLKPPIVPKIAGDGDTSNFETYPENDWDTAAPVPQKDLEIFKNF

[19] = biological target: T7, cAMP-dependent protein kinase catalytic subunit PRKX (Homo sapiens); conditions: at 1 µM
[20] = biological target: Rho-associated protein kinase 1 (Homo sapiens) (UniProt Q13464); conditions: at 0.1 µM;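 further: values are mean percent inhibition of ROCK1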
Rho-associated protein kinase 1 (Homo sapiens), sequence (Q13464 2-1354 limits assumed): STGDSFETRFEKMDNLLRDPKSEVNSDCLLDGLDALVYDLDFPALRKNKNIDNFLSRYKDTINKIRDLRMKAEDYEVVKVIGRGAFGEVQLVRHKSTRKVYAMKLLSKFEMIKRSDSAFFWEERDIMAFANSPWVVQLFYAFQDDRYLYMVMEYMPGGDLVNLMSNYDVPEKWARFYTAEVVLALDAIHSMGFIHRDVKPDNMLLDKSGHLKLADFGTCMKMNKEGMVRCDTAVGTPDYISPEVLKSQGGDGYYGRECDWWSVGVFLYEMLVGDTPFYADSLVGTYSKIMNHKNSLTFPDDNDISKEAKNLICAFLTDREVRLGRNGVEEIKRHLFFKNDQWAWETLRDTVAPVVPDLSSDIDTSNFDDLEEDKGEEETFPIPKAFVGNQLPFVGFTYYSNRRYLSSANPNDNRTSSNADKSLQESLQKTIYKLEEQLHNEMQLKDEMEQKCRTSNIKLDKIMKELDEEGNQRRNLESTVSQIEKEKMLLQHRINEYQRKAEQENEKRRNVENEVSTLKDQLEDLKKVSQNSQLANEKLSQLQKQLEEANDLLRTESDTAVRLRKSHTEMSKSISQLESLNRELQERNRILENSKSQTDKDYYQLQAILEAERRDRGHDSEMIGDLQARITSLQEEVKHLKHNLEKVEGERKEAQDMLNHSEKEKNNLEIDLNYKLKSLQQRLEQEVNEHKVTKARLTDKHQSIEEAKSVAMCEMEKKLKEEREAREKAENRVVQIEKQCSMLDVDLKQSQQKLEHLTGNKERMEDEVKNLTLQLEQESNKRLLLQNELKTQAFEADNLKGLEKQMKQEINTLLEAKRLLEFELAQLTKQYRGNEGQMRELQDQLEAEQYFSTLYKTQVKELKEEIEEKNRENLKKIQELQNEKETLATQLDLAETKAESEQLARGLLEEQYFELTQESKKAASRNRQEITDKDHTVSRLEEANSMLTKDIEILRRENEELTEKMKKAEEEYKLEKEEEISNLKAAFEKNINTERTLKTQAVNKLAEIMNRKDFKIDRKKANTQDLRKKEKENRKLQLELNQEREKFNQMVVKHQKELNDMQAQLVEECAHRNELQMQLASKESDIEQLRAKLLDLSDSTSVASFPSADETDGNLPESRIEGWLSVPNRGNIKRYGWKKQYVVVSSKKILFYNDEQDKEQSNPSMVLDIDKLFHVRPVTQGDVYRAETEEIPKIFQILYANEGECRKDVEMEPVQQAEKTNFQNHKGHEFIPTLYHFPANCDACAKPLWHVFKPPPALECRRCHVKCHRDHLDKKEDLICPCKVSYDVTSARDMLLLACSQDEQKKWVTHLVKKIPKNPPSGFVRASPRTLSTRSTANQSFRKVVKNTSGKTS

Protein kinase C theta type (Homo sapiens), sequence (Q04759 whole entry, looked up): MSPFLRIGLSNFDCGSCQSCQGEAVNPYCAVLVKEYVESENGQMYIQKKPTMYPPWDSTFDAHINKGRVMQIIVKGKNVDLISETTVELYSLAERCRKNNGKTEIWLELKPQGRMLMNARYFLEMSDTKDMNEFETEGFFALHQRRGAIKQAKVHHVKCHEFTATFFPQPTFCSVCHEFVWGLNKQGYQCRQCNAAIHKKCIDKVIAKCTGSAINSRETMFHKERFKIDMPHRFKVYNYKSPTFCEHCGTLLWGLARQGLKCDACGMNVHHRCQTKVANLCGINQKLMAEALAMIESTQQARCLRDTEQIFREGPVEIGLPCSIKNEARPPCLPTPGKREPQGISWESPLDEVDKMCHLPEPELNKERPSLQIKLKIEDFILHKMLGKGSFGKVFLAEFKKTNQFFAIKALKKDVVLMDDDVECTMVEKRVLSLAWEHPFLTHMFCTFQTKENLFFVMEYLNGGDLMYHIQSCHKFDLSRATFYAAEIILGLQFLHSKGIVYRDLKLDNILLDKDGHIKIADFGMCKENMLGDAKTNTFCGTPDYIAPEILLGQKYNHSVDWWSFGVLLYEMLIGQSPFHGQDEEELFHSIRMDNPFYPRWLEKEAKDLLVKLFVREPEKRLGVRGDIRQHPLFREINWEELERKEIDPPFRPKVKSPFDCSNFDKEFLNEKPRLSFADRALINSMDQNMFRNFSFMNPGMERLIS
Protein kinase C beta type (Homo sapiens), sequence (P05771 2-671 limits assumed): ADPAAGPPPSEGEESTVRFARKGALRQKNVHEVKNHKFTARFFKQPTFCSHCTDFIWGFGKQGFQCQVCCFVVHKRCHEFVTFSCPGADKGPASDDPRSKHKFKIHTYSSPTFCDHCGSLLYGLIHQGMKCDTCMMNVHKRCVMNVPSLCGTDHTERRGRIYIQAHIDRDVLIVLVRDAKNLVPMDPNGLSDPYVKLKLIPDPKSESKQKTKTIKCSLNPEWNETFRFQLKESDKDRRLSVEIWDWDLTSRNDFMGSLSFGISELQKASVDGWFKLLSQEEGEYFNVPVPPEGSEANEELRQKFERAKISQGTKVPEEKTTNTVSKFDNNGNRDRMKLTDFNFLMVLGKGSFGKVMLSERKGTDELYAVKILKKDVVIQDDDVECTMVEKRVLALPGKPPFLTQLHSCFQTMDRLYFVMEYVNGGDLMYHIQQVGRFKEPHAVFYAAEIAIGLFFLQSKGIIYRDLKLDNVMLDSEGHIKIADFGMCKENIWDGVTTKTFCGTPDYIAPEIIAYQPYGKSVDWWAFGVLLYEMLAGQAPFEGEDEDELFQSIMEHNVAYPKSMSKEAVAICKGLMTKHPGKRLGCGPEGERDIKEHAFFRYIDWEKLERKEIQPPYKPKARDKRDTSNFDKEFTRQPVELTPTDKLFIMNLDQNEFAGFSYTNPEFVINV

SMILES | inhibition [1] | inhibition [2] | inhibition [3] | inhibition [4] | inhibition [5] | inhibition [6] | inhibition [7] | inhibition [8] | inhibition [9] | inhibition [10] | inhibition [11] | inhibition [12] | inhibition [13] | inhibition [14] | inhibition [15] | inhibition [16] | inhibition [17] | inhibition [18] | inhibition [19] | inhibition [20]
COc1cc(Nc2ncc(-c3ccccc3)o2)cc(OC)c1 | 2.55% | 2.88% | 3.11% | 2.43% | 3.38% | 0.78% | 2.17% | 4.12% | 5.16% | 3.39% | 1.86% | 5.05% | 4.51% | 1.76% | 1.96% | 1.74% | 2.19% | 0.91% | 4.53% | 2.5%
Nc1nonc1-c1nc2cnccc2n1C1CC1 | 16.4% and 14.8% | 1.95% and 3.2% | 14.8% and 15.6% | 8.24% and 7.85% | 38.7% and 40.1% | 7.25% and 6.7% | 31.2% and 31.3% | 4% and 0.29% | 22.3% and 23.2% | 4% and 0.3% | 18.3% and 17.4% | 5.14% and 1.26% | 21.9% and 19.9% | 13.6% and 15.4% | 50.7% and 56.1% | 36.7% and 40.2% | 65.8% and 69.3% | 3.44% and 4.71% | 23.7% and 26.4% | 43.6% and 46.2%
